# Measurements as given in the supplement of paper PMC4466236.
# Whole data set: some 33,000 sequences, median “E-score (dimensionless, -0.5 to 0.5)” near -0.058, cut for the highest 2% near 0.35. The entries come from a sample that favours the highest values as a whole.
# Test system: MvaT
# Test: PBM 8-mer E-score (mean of HK and ME arrays) (E-score (dimensionless, -0.5 to 0.5)); higher = stronger relative binding preference
# Method: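 Protein binding microarray: GST-tagged full-length MvaT (P. aeruginosa PAO1) bound to two universal double-stranded 60-mer arrays (ME and HK), each with a constant 25-mer primer and a variable 35-mer region covering all 8-mers. The 8-mer E-score (rank-based, range -0.5 to 0.5, >0.45 = specific binding) is the mean of the two arrays.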
row,Sequence,PBM 8-mer E-score
1,ATCATAAT,0.245
2,CTAAAATC,0.148
3,ATCGAATC,-0.0636
4,AGAATAGA,0.051
5,GCATCAGC,-0.135
6,CATAACTA,0.286
7,CTTTGAAA,0.141
8,AAACATAA,0.371
9,GCGCCACC,-0.15
10,ATTTAATC,0.346
11,ACTATAAA,0.316
12,AAACAATA,0.375
13,GACCCTAC,-0.272
14,GATAACAA,0.263
15,AATATTAT,0.445
16,ATTTATCA,0.301
17,CAAAAATA,0.287
18,CTCAATTA,0.234
19,AGTATACT,0.422
20,AAATTAAA,0.399
21,TAAATGTA,0.359
22,AACTTCAG,0.158
23,GCATACTA,0.186
24,ATCTAATA,0.321
25,GAATTAAA,0.385

row,Sequence,PBM 8-mer E-score
1,GGGAACAC,-0.198
2,GCGGGGAA,-0.103
3,AAGTTTTA,0.318
4,ATTAAAGA,0.264
5,CTGTAATC,0.0848
6,AAATAATA,0.428
7,GGCGGAAC,-0.146
8,ACATGTAA,0.361
9,GCAGCTAA,0.0363
10,ATTTATTA,0.434
11,AGTCATCG,-0.269
12,CTTTTCTC,-0.00236
13,AGGAGAAC,-0.112
14,AAGTTACG,0.231
15,AACAAATA,0.369
16,CTATAGTC,-0.0729
17,CTGATAGC,-0.222
18,CCTACAGC,-0.247
19,AACGTAGT,0.000134
20,CGCCTACG,-0.307
21,GAAAAAAA,0.0648
22,AAAGCATA,0.0331
23,ATAATTCA,0.325
24,ATCCCTTC,-0.172
25,CTGTTATA,0.359

row,Sequence,PBM 8-mer E-score
1,AATAACCG,0.367
2,GATAAACA,0.278
3,TTCCAGAA,0.055
4,GGATAAGA,0.0379
5,GTAAGTTA,0.396
6,AGATAAAG,0.0927
7,GATATAAC,0.372
8,AGCTTCCA,-0.151
9,AAATTACT,0.308
10,CTCAATAA,0.307
11,GATATGTA,0.282
12,ATAGAACG,0.0944
13,GAGTATAA,0.273
14,CCGGGAGG,-0.293
15,ACAACTGA,0.0852
16,AGAAAGGG,-0.151
17,GAGGGATA,-0.0756
18,CCGCCGGC,-0.321
19,AGTGCTAT,0.172
20,ACTTCTGC,0.0207
21,AATGACCG,-0.00123
22,AATAAAAG,0.309
23,CTACAATA,0.244
24,CAAAGTAG,0.0209
25,CAATTATA,0.414

row,Sequence,PBM 8-mer E-score
1,CTGCTGTC,-0.222
2,ACTAATAG,0.199
3,GAACCTGA,-0.0412
4,GAACTTGA,0.266
5,CACACCTA,0.0249
6,GTTTTAAA,0.282
7,AATTTATA,0.46
8,CATTATAG,0.277
9,CTGCGCAA,-0.0818
10,ATAACTTC,0.351
11,ACGTAATA,0.29
12,AAGGACGT,-0.149
13,ATTATGAA,0.269
14,TATAAATA,0.426
15,CTAATATC,0.299
16,CGATAGCC,-0.14
17,CAGGCCGG,-0.188
18,ATAACCTA,0.182
19,GAGATTAC,0.135
20,CATCCTTA,0.0793
21,AAAAAATA,0.331
22,ACATCCCA,-0.00783
23,GCGTGAAC,-0.168
24,ATGTTCTA,0.0957
25,CTGAATTA,0.266

row,Sequence,PBM 8-mer E-score
1,ATAACATG,0.235
2,CCCTGGAA,-0.276
3,ACAATTAC,0.319
4,AAATAAGG,0.322
5,CACTGCTC,-0.18
6,AACCCATT,0.0496
7,GAAATTAA,0.331
8,CCACGCGC,-0.112
9,AGGCATAA,-0.0265
10,CTTGGCCC,-0.249
11,ATAAAGGA,0.0948
12,GAAAAATA,0.317
13,GAATCATA,0.151
14,CTTTTAAC,0.314
15,AATATGAT,0.345
16,AGACCTCG,-0.132
17,AAAAGTAA,0.28
18,AATTTTTA,0.34
19,TAATATCA,0.421
20,AGCGGTGG,-0.209
21,AATAATAA,0.478
22,GAAATAGA,0.158
23,CTGATGCC,-0.231
24,CGTATAAC,0.113
25,GATTTATA,0.398

row,Sequence,PBM 8-mer E-score
1,GTATATAC,0.41
2,TGTAAAAA,0.208
3,ATCATAAG,0.161
4,GAGGAATC,-0.0683
5,CTCTCTAC,-0.0519
6,AATAGACC,0.00124
7,AAATTGTC,0.22
8,AATATGTA,0.365
9,ACTTTTAT,0.363
10,AACATATG,0.254
11,AGATTATA,0.39
12,TAGTCACA,0.0578
13,ACGGATAT,0.113
14,CAGTTCAA,0.0238
15,TTGAGAAA,0.135
16,AACAACTC,0.185
17,AACATACT,0.207
18,AGAATAAA,0.255
19,AGGGACCC,-0.282
20,CGATAGGA,-0.177
21,AATATTCG,0.326
22,GAATAATC,0.188
23,ACTCGTGA,-0.0788
24,CGGTTATC,0.0552
25,AATAAGAA,0.318

row,Sequence,PBM 8-mer E-score
1,CATTAATG,0.34
2,AAATATGC,0.305
3,CCATATAA,0.343
4,AAGTATTC,0.161
5,TGTTAAAA,0.25
6,CCTAATAA,0.266
7,CCTATTAA,0.249
8,AAGTATAG,0.167
9,AATACTAA,0.356
10,AATGTTAA,0.387
11,AACTATAT,0.349
12,GCTTTAAA,0.249
13,AGCTCGAG,-0.0655
14,CTAATTAA,0.413
15,ATACGGCG,-0.11
16,AGAGGCGC,-0.328
17,AGAATAAG,0.252
18,GAAATGAA,0.17
19,ACATTATG,0.249
20,AAATCTAC,-0.0273
21,ACTTATAC,0.326
22,AGTTAACA,0.348
23,ATGTTATG,0.152
